# Test results as given in PubChem BioAssay.
# A number with no mark means an inactive call. For some assays here: Measured potencies and affinities stand elsewhere. The source made the active and inactive calls. Unless noted, how the calls were made is not given here.
# What was measured:
# [1] = antimalarial activity against Dd2 strain (AID 2302;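 active means growth inhibition above 50% at the single 2 µM test dose, taken to imply half-maximal potency below 2 µM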;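 further: 0% = DMSO untreated growth and 100% = chloroquine plus artemisinin killed control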); conditions: P. falciparum Dd2 in RBCs, LDH growth readout, 72 h; at 2 µM; stronger effect = higher value
# [2] = HepG2 cytotoxicity, primary screen, cytotoxicity control for P. falciparum antimalarial project, cell-based, ATP luminescence (AID 2303;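 active means inhibition above 50%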;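 further: 0% = DMSO wells and 100% = digitonin-killed cells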); conditions: HepG2 viability, 24-48 h, at 10 µM, stronger effect = higher value
# [3] = target: L-lactate dehydrogenase (Plasmodium falciparum (isolate CDC / Honduras)) (UniProt Q27743); assay: PfLDH activity inhibition – cell lysate, 3D7 strain, counter-screen for P. falciparum growth inhibition project (AID 2304);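 further: 0% = vehicle and 100% = reference inhibitor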; conditions: P. falciparum 3D7 crude extract, LDH APAD/NBT absorbance; at 2 µM; stronger effect = higher value
# Sequence of L-lactate dehydrogenase (Plasmodium falciparum (isolate CDC / Honduras)) (Q27743 whole entry, looked up): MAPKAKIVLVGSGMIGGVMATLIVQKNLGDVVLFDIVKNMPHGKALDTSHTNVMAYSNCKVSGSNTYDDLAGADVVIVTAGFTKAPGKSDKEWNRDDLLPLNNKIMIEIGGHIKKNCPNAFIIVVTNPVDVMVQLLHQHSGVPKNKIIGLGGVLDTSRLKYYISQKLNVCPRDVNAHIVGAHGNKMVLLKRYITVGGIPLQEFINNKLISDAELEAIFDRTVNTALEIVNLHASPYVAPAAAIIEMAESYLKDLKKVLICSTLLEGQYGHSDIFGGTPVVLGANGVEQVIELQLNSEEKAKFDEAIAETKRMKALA
# [4] = inhibition of 3D7 malaria parasite growth – strain 3D7 (AID 2306);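 further: 0% = DMSO wells and 100% = chloroquine plus artemisinin control wells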; conditions: P. falciparum 3D7 erythrocytic growth, LDH absorbance, 72 h; at 2 µM; stronger effect = higher value
# [5] = target: Calcium-dependent protein kinase 1 (Plasmodium falciparum (isolate 3D7)) (UniProt P62344); assay: PfCDPK1 kinase inhibitors, biochemical, TCAMS library (AID 1159585; cut-off not given, nearly all actives have IC50 up to about 0.98 µM;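 further: inhibitors leave more ATP so luminescence rises with inhibition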); conditions: recombinant PfCDPK1, Kinase-Glo ATP depletion luminescence
# Sequence of Calcium-dependent protein kinase 1 (Plasmodium falciparum (isolate 3D7)) (P62344 whole entry, looked up): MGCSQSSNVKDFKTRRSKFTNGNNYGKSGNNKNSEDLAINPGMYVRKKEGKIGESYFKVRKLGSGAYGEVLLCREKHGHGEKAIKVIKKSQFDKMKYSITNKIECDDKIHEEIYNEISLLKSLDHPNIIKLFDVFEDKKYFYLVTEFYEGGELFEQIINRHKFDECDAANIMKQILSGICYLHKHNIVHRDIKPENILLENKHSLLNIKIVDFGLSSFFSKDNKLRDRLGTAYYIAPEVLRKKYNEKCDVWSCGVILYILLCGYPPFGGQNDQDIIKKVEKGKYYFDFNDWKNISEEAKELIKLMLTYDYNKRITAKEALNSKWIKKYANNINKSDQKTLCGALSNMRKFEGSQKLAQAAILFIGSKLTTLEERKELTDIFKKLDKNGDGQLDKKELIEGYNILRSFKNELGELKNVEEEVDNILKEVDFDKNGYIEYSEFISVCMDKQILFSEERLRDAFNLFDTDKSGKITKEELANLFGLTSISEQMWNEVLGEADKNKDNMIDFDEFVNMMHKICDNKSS
# [6] = target: Plasmodium falciparum protein kinase 6 (PK6, PF3D7_1337100) (UniProt Q8IDW1); assay: PfPK6 kinase inhibitors, biochemical, TCAMS library (AID 1159586); conditions: recombinant PfPK6, Kinase-Glo ATP depletion luminescence
# Sequence of Plasmodium falciparum protein kinase 6 (PK6, PF3D7_1337100) (Q8IDW1 1-305): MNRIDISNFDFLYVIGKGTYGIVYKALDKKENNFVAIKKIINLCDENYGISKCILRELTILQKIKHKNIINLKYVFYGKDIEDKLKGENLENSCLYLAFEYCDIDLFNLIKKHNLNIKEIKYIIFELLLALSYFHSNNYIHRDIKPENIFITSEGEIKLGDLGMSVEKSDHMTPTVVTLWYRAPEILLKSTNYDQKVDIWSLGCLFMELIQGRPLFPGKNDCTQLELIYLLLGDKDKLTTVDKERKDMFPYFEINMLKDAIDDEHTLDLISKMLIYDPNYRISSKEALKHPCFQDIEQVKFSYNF
# [7] = target: Protein kinase 7 (PK7), Plasmodium falciparum 3D7 (PF3D7_0213400) (UniProt Q7YTF7); assay: inhibition of Plasmodium PK7 catalytic activity – biochemical, TCAMS antimalarial set, Kinase-Glo luminescence (AID 1159587); conditions: recombinant PfPK7, Kinase-Glo ATP depletion luminescence
# Sequence of Protein kinase 7 (PK7), Plasmodium falciparum 3D7 (PF3D7_0213400) (Q7YTF7 1-343): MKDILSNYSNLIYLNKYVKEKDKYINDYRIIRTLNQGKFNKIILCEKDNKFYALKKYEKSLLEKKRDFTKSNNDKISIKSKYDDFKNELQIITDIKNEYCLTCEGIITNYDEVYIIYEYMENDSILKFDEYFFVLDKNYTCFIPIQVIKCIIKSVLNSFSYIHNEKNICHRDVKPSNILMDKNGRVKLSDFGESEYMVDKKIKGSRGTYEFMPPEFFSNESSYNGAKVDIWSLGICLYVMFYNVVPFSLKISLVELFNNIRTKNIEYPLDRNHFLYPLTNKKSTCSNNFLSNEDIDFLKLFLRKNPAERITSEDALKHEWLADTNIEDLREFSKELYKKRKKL
# [8] = target: Calcium-dependent protein kinase 4 (Plasmodium falciparum (isolate 3D7)) (UniProt Q8IBS5); assay: PfCDPK4 kinase inhibitors, biochemical, TCAMS library (AID 1159588; cut-off not given, nearly all actives have IC50 up to about 0.91 µM); conditions: recombinant PfCDPK4, Kinase-Glo ATP depletion luminescence
# Sequence of Calcium-dependent protein kinase 4 (Plasmodium falciparum (isolate 3D7)) (Q8IBS5 whole entry, looked up): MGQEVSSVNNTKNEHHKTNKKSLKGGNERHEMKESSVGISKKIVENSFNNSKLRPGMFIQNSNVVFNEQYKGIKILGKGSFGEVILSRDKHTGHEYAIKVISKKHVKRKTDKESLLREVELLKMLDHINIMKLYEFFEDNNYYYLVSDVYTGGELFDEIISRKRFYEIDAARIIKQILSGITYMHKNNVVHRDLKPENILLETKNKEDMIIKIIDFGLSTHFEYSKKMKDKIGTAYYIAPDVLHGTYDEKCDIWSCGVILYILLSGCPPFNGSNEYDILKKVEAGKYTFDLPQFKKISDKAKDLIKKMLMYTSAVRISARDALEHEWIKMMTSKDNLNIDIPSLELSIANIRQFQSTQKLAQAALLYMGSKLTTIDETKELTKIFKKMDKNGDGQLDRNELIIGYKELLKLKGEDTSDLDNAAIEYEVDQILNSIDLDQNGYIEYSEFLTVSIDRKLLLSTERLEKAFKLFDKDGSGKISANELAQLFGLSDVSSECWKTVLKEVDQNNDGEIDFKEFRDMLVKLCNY
SMILES,growth inhibition [1],inhibition [2],inhibition [3] [%],growth inhibition [4],outcome [5],outcome [6],outcome [7],outcome [8]
CCOCc1cn(CC(=O)c2ccc(-c3ccccc3)cc2)c(C)nc1=N,72% (active),13%,5,93% (active),inactive,inactive,inactive,inactive
CN(C)c1ccc(NC(=O)Nc2ccnc3ccc(Br)cc23)cc1,21%,-5%,6,91% (active),inactive,inactive,inactive,inactive
COC(=O)c1ccccc1N1CCN(CCCCNC(=O)c2ccc(NC(=O)c3cc(Cl)cc(Cl)c3)cc2)CC1,42%,20%,0,100% (active),inactive,inactive,inactive,inactive
CC(CN1CCN(CC(c2ccc(F)cc2)N2CCN(C)CC2)CC1)C(=O)c1ccc(O)cc1 (stereo not given),10%,-2%,-5,97% (active),inactive,inactive,inactive,inactive
O=C(NC1CCN(Cc2ccccc2)CC1)c1cc(-c2ccncc2)nc2ccc(Cl)cc12,27%,17%,0,97% (active),inactive,inactive,inactive,inactive
CCCCNCc1ccc(-c2nc(CN(C(=O)Nc3cc([N+](=O)[O-])ccc3F)C3Cc4ccccc4C3)cs2)cc1,13%,15%,-2,87% (active),inactive,inactive,inactive,inactive
CC(=O)c1c[nH]c2ccc(/C=C/C(=O)NC3CCC(CCN4CCc5ccc(C#N)cc5CC4)CC3)cc12 (stereo not given),98% (active),11%,9,101% (active),inactive,inactive,inactive,inactive
Cc1c(-c2cccc(NC(=O)C(C)(C)Oc3ccc(Cl)cc3)c2)nc2ncccn12,95% (active),0%,-3,98% (active),inactive,inactive,inactive,inactive
CC(=O)Nc1cccc(/C=C/C(=O)N2CCC(N3CCCCC3)CC2)c1,0%,1%,1,96% (active),inactive,inactive,inactive,inactive
Cc1cc(N)c2cc(NC(=O)/C=C/c3ccccc3Cl)ccc2n1,98% (active),81% (active),-2,100% (active),inactive,inactive,inactive,inactive
Oc1cccc2c1CC(NCc1ccccc1)CC2 (stereo not given),24%,4%,6,90% (active),inactive,inactive,inactive,inactive
COc1cc2nc(-c3ccccc3)nc(N3CCN(CC(=O)N4CCCC4)CC3)c2cc1OC,70% (active),7%,-1,84% (active),inactive,inactive,inactive,inactive
O=C(Cc1ccccn1)Nc1cccc(-c2cccc(-c3nc4ccc(C(F)(F)F)cc4[nH]3)c2)c1,22%,26%,-2,95% (active),inactive,inactive,inactive,inactive
COc1ccccc1CCNc1nccc(N[C@@H](Cc2ccccc2)C(=O)NCc2cccs2)n1,79% (active),34%,3,90% (active),inactive,inactive,inactive,inactive
O=C(/C=C/c1ccc(Cl)c(Cl)c1)NCCCCCCN1CCN(C(=O)Nc2ccc(C(F)(F)F)cc2)CC1,44%,42%,-1,100% (active),inactive,inactive,inactive,inactive
Cc1cc(-c2cccc3c(C(=O)N4CCc5cc6nccc(N7CCN8CCC[C@H]8C7)c6cc54)cccc23)cc(C)n1,76% (active),13%,-3,97% (active),inactive,inactive,inactive,inactive
COc1ccccc1C1CCN(C2CCC(NC(=O)c3cc4ccccc4[nH]3)CC2)CC1 (stereo not given),7%,49%,0,88% (active),inactive,inactive,inactive,inactive
c1cc(Nc2nccc(-c3cnn4ncccc34)n2)cc(-c2cnco2)c1,83% (active),54% (active),3,96% (active),inactive,inactive,inactive,inactive
Oc1c(Br)cc2oc3c(c2c1CNCc1ccccc1)CCCC3,74% (active),-19%,0,99% (active),inactive,inactive,inactive,inactive
CCCCCc1cc(OC(C)=O)c2c(c1)OC(C)(C)C=C2C1=CCN(Cc2ccccc2)CC1,88% (active),14%,-3,97% (active),inactive,inactive,inactive,inactive

SMILES,growth inhibition [1],inhibition [2],inhibition [3] [%],growth inhibition [4],outcome [5],outcome [6],outcome [7],outcome [8]
COc1cc2c(cc1CCNCCCCNCCc1cc3c(cc1OC)CCCC3)CCCC2,36%,100% (active),0,101% (active),inactive,inactive,inactive,inactive
Cc1cnc(C(=O)Nc2ccc(-c3cccc(-c4nc5ccccc5[nH]4)c3)cc2)cn1,8%,77% (active),-3,93% (active),inactive,inactive,inactive,inactive
CCOc1ccc2c(NN=Cc3cccc(F)c3)cc(C)nc2c1,100% (active),0%,7,100% (active),inactive,inactive,inactive,inactive
Cc1ccc(N2CCN(C(=O)c3cccc(-c4cncc5nc(-c6ccco6)n(C)c45)c3)CC2)nc1,91% (active),-13%,-1,94% (active),inactive,inactive,inactive,inactive
Cc1cccc2[nH]c(-c3cccc(-c4ccc(NC(=O)c5ccoc5)cc4)c3)nc12,56% (active),65% (active),-5,99% (active),inactive,inactive,inactive,inactive
O=C1COC(c2ccccc2)(c2ccccc2)CN1CC1CCN(Cc2ccc(O)cc2Cl)C1 (stereo not given),81% (active),53% (active),2,85% (active),inactive,inactive,inactive,inactive
CN(c1ccccc1)S(=O)(=O)c1cccc(NC(=O)c2ccc(-n3ccnc3)c([N+](=O)[O-])c2)c1,-8%,19%,2,83% (active),inactive,inactive,inactive,inactive
CNCCNCc1cccc(-c2ccc(-c3nc4c(C)cccc4[nH]3)s2)c1,8%,10%,-6,92% (active),inactive,inactive,inactive,inactive
Cc1[nH]c(-c2ccc(F)cc2)cc1C(=O)NC1CCN(Cc2ccccc2)CC1,9%,6%,-2,84% (active),inactive,inactive,inactive,inactive
CCCCCCCCc1[nH]c(C)c(Br)c(=O)c1Br,95% (active),2%,2,96% (active),inactive,inactive,inactive,inactive
Cc1cc(Br)c(OCCCON2C(N)=NC(N)=NC2(C)C)c(Br)c1,97% (active),62% (active),-3,95% (active),inactive,inactive,inactive,inactive
O=C(/C=C/c1ccc(Cl)c(Cl)c1)NCCCCCN1CCC(c2c[nH]c3cc(O)ccc23)CC1,2%,32%,3,101% (active),inactive,inactive,inactive,inactive
Oc1ccc(CCNc2nc(NCCCOc3ccccc3-c3cccnc3)nc(N3CCNCC3)n2)cc1,1%,10%,0,92% (active),inactive,inactive,inactive,inactive
CCCCC(CCCC)CN1C(=O)C(c2ccccc2)(c2ccccc2)N=C1N,96% (active),28%,-3,96% (active),inactive,inactive,inactive,inactive
COc1ccc(CN(C)CC(O)COc2ccc(NC(=O)c3cccc4c(=O)c5cccc(OC)c5[nH]c34)cc2)cc1OC (stereo not given),65% (active),72% (active),-3,93% (active),inactive,inactive,inactive,inactive
COc1ccc2nccc([C@@H](O)CN3CCC(NCc4cc5cccc(O)c5[nH]4)CC3)c2c1,35%,-10%,-6,101% (active),inactive,inactive,inactive,inactive
Cc1cc(NN=Cc2ccccc2F)c2cc(F)ccc2n1,97% (active),9%,-5,101% (active),inactive,inactive,inactive,inactive
Cc1cccc2[nH]c(-c3ccc(-c4ccc(CN5CCN(c6ccc(C#N)cn6)CC5)cc4)s3)nc12,44%,10%,2,98% (active),inactive,inactive,inactive,inactive
Cc1cccc(-n2c(=O)c3c4c(sc3n3c(SCCC(C)C)nnc23)CCCC4)c1,8%,-2%,-4,90% (active),inactive,inactive,inactive,inactive
Cc1cccc2[nH]c(-c3cccc(-c4cccc(CN5CCCC5CN)c4)c3)nc12 (stereo not given),72% (active),15%,6,101% (active),inactive,inactive,inactive,inactive
